Rows were chosen to be rich in hits. Some 22% of all compounds tested hit in one or more screens of this group.
Shiga toxin inh: blocks Shiga toxin action in Vero cells. Vero cells, Shiga toxin protein synthesis inhibition reporter. inhibition, % at 38.7 µM. hit rate 9.2% among 290,000. AID 2315; in the data active = inhibition mostly above about 28%, no sharp cut-off; inactive = mostly below about 43%
Pf growth 96h: P. falciparum growth inhibition at 96 hour, primary screen for plastid delayed-death inhibitors | P. falciparum luciferase reporter growth, 96 h | Potency, µM (highest dose often 28.7 µM), most hits filed as inhibitors | hit rate 6.9% among 320,000
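Infected RBCs, 2% Hct / 0.05% parasitemia final; luciferase-reporter P. falciparum; cpd 96 h, 37 C, 5% CO2; luciferase detection reagent; luminescence.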
Pf growth 48h: P. falciparum growth inhibition at 48 hours (one generation); hit rate 5.9% among 310,000; P. falciparum luciferase growth in erythrocytes, 48 h; Potency, µM (doses to about 28.7 µM), actives largely listed as inhibitors; AID 504832
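First compound was added to culture medium, then infected red cells at 0.1% parasitemia and 2% hematocrit (final). After incubation at 37 C under 5% CO2, luciferase detection reagent was dispensed and light output recorded.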
LmPK inh: LmPK (Leishmania mexicana) enzyme inhibition | Q27686 | purified LmPK, Kinase-Glo ATP luminescence, 1 h | Potency, µM (titrated, usually from 57.5 µM), hits mostly inhibitors | hit rate 0.37% among 290,000
Target sequence (Q27686 whole entry, looked up): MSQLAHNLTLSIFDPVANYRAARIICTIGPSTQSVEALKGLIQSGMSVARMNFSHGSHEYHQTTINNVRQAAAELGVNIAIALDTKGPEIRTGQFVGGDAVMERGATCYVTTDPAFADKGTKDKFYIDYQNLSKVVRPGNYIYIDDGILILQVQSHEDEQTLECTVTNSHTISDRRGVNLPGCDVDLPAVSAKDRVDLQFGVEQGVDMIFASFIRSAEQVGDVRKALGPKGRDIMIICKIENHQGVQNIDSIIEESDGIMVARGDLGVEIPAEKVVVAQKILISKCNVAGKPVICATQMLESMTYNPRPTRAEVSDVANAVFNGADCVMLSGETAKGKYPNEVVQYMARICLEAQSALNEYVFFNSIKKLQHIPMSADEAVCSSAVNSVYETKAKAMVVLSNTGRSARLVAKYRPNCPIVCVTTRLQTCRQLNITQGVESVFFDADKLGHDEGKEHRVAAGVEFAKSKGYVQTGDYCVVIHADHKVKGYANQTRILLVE
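0.1 nM LmPK, 0.5 mM PEP, 0.1 mM ADP; 50 mM imidazole pH 7.2, 7 mM MgCl2, 50 mM KCl; 1 h RT. Kinase-Glo luminescence readout, normalized to no-enzyme (full inhibition) and uninhibited wells.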
Cycloheximide cs: affects cycloheximide protein synthesis inhibition readout, counter-screen. hit rate 12% among 300,000. cell reporter, cycloheximide protein synthesis inhibition counterscreen. max response, %. AID 2314; in the data active = max response mostly above about 13%, no sharp cut-off; inactive = mostly below about 14%; also: read at 38.3 µM for the half of the compounds with a filed dose
Of the large screens only hits and unclear results are named; the others gave an inactive call; ! = not active in a repeat. Unless noted, calls follow the shape of the dose curve; as a rule, active = well fitted inhibition curve with a large enough effect; inconclusive = small, poorly fitted or top-dose-only effect, or another doubt; inactive = no such curve, though single readings can be large or run the other way.

CCOc1ccc(N2CC(C(=O)Nc3nnc(C4CCCCC4)s3)CC2=O)cc1 (centres undefined)	Pf growth 96h inconclusive
Cc1ccccc1NC(=O)c1cc[n+]([O-])cc1	none
COCCNC(=S)N1CCC(c2nc(-c3ccc(N(C)C)cc3)no2)CC1	Pf growth 48h inconclusive, Cycloheximide cs 24
Cc1ccc(NC(=O)C(=O)NCc2ccccn2)cc1	Shiga toxin inh 87, Cycloheximide cs 29
CSCCC(NC(=O)c1ccco1)C(=O)N1CC(C)OC(C)C1 (centres undefined)	none (no result: Shiga toxin inh, LmPK inh, Cycloheximide cs)
Cc1cc(C)c2nc(NC(=O)CN3C(=O)NC4(CCCC4)C3=O)sc2c1	none (no result: Shiga toxin inh, LmPK inh, Cycloheximide cs)
Cc1ccc(C(=O)N2CCN(c3ncnc4c(-c5ccccc5)nsc34)CC2)cc1	Pf growth 96h 1.5µM
COc1cc2cc3c(N)c(C(=O)Nc4sc(C)c(C)c4C#N)sc3nc2cc1OC	Pf growth 96h 12µM, Pf growth 48h inconclusive
Cc1cc(C)c(-c2cc(C(=O)Nc3cc(C)ccc3C)[nH]n2)c(O)c1	Pf growth 96h inconclusive
O=C(Nc1ccc(Cl)cc1)Nc1ccccc1Sc1ncc([N+](=O)[O-])s1	Shiga toxin inh 63, Pf growth 48h 2.6µM, Cycloheximide cs 34
CCc1nnc(NC(=O)c2ccc(COc3ccccc3C)o2)s1	none
Cc1ccc(O)c(-c2cc(C(F)(F)C(F)F)[nH]n2)c1	Pf growth 96h 9.3µM, Pf growth 48h 9.3µM, Cycloheximide cs 19
O=C(CN1C(=O)COc2ccccc21)N(Cc1cccnc1)Cc1cccc(F)c1	Pf growth 48h inconclusive
CCOc1ccc(Cc2nc(-c3nonc3N)no2)cc1OCC	Pf growth 96h 1.47µM
Cc1ccccc1-c1nnc(-c2ccc(Br)cc2)o1	Cycloheximide cs 20.5 (no result: Pf growth 48h)
COc1cccc(Oc2ccc(C(F)(F)F)cc2NC(=O)CCc2nc3ccccc3c(=O)[nH]2)c1	Shiga toxin inh 55.3, Pf growth 96h 1.65µM, Pf growth 48h 5.86µM, Cycloheximide cs 43.1
CC(C)(C)c1ccc(C(=O)NCCOc2ccccc2F)cc1	Shiga toxin inh 34.4, Pf growth 96h inconclusive
O=C(CN1C(=O)NC2(CCc3ccccc32)C1=O)c1ccc(F)cc1 (centres undefined)	none (no result: Shiga toxin inh, LmPK inh, Cycloheximide cs)
O=c1c2c(c(-c3ccccc3)nn1Cc1ccccc1)CCCC2	Pf growth 48h inconclusive
CC(=O)c1ccc(OCC(O)CN2CCN(Cc3ccc4c(c3)OCO4)CC2)cc1 (centres undefined)	Pf growth 96h 4.1µM!
Cc1[nH]n(-c2nc(-c3cccc([N+](=O)[O-])c3)cs2)c(=O)c1C	Shiga toxin inh 53.6, Cycloheximide cs 36.7
O=C(C[n+]1ccccc1)N/N=C/c1ccc(Cl)c(Cl)c1	Pf growth 96h inconclusive, Pf growth 48h 8.28µM
Cn1c(SCc2cccc(F)c2)nnc1-c1ccncc1	Pf growth 96h inconclusive, Pf growth 48h inconclusive
COc1ccccc1CNC(=O)COC(=O)c1cccc(S(=O)(=O)N2CCOCC2)c1	none (no result: Shiga toxin inh, LmPK inh, Cycloheximide cs)
Cc1cccc(N(C(=O)Nc2ccccc2)C2=NCC(C)S2)c1 (centres undefined)	Shiga toxin inh 66, Pf growth 96h inconclusive, Cycloheximide cs 30 (no result: Pf growth 48h)
c1ccc(CC2CCN(c3nc4ccccc4n4nnnc34)CC2)cc1	Pf growth 96h inconclusive, Cycloheximide cs 8.5
CCOc1ccc(CCNC(=O)COC(=O)CSc2ccccc2C)cc1OCC	Pf growth 96h inconclusive, Pf growth 48h inconclusive
CCCCn1c(N)c(N(C(=O)CSc2nnc(C)n2-c2ccccc2)C2CCCC2)c(=O)[nH]c1=O	none (no result: Shiga toxin inh, LmPK inh, Cycloheximide cs)
COc1ccc(S(=O)(=O)N2CCCC2)cc1NC(=O)c1ccccc1F	none
COc1ccccc1NC(=O)c1ccc(N2CC3CC(C2)c2cccc(=O)n2C3)c(NC(=O)c2ccncc2)c1 (centres undefined)	Pf growth 96h inconclusive, Pf growth 48h inconclusive
CCOC(=O)c1c(C)nc2sc(C(=O)Nc3ccc(C(C)=O)cc3)c(N)c2c1-c1ccc(OC)cc1	Pf growth 48h inconclusive
Cc1cccc(-c2nc3ccc(C(=O)N4CCC5(CC4)OCCO5)cc3nc2-c2cccc(C)c2)c1	Pf growth 96h inconclusive, Pf growth 48h 10.4µM
COC(=O)c1cc2c([nH]c3ccccc32)c(C)n1	none
Cc1cc(C)cc(NS(=O)(=O)c2cc(C(=O)NCc3ccccn3)ccc2Cl)c1	Pf growth 96h inconclusive
COC(=O)[C@H](Cc1c[nH]c2ccccc12)NC(=O)NCc1ccc(OC)cc1	none
CCN(CC)c1ccc(CNCc2cccs2)cc1	Cycloheximide cs 19.6
Cc1c(C(=O)NNc2cc(=O)n(C)c(=O)n2C)cccc1[N+](=O)[O-]	none
COc1ccc(Nc2ncnc3c2c(C)c(C)n3CCCN(C)C)cc1	Shiga toxin inh 69.5, Cycloheximide cs 47.0

Source: PubChem (National Center for Advancing Translational Sciences (NCATS))
